Compound activity deposited in PubChem by several laboratories.
Sampled rows, rich in hits. Any-hit rate of the full collection: about 2.7%.
CendR NRP1 mod: modulators of CendR peptide binding to NRP-1, primary screen, biochemical, fluorescence polarization, uHTS. Neuropilin-1 (Homo sapiens), O14786. FAM-RPARPAR peptide binding to NRP-1. inhibition, % at 25 µM. hit rate 0.85% among 360,000. AID 602438, 2012;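 active = inhibition or corrected inhibition above about 18%, plus a signal ratio from 0.5 to 1.5, limit read from the data, passing the limit was not always enough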
MPTP inh: mitochondrial permeability transition pore inhibitors, primary screen, biochemical, isolated mouse mitochondria, absorbance. hit rate 1.4% among 360,000. Ca2+ swelling absorbance, 30 min. inhibition, % at 10 µM;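 active = inhibition of 50% or more, scaled per plate between neutral and stimulator controls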;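 also: 0% = DMSO wells given calcium and 100% = 1 mM EGTA wells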
SKN-1 inh: suppressors of acrylamide-induced Pgst-4::GFP reporter in worms, primary screen, SKN-1 inhibitor project, whole organism, uHTS, GFP/RFP fluorescence ratio, strain VP596; hit rate 0.49% among 360,000; AID 624304, 2012; inhibition, % at 21.8 µM; C. elegans VP596 Pgst-4::GFP/RFP ratio, 24 h;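 active = interference check ratio from 0.5 to 1.5 plus GFP to RFP signal ratio inhibition reaching or exceeding a fixed threshold, cut at about 30% in these data, passing the limit was not always enough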
ATG4B inh: ATG4B protease inhibitors, primary screen, biochemical, fluorescence, uHTS; Cysteine protease ATG4B (Homo sapiens), Q9Y4P1; ATG4B cleavage of LC3-PLA2, NBD-HPC fluorescence, 1 h; inhibition, % at 8.33 µM; hit rate 0.51% among 340,000; in the data active = inhibition above about 40%
Target sequence (Q9Y4P1 whole entry, looked up): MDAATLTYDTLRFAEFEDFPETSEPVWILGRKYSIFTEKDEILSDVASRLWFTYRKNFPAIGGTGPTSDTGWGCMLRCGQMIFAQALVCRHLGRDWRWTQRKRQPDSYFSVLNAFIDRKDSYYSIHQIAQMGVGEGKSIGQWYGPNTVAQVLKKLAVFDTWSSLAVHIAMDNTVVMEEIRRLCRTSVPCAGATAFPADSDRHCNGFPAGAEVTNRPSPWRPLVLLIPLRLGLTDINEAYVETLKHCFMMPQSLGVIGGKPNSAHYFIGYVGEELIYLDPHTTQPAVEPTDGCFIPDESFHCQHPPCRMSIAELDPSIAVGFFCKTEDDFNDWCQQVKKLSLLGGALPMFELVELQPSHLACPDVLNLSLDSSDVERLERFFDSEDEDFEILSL
F508del corr: F508del CFTR correction, initial screen, CFBE line, single point; activity (quench increase), % at 7.58 µM; CFBE cells, YFP halide quenching; stimulated with forskolin plus potentiator P3; % fluorescence drop versus neutral controls; hit rate 0.36% among 350,000; AID 720511, 2013;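 active = mean added fluorescence quench of at least 8% versus neutral control, with both replicates also reaching 8%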;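 also: cells transiently co-express mutant CFTR-F508del with the halide-sensitive YFP; corrector assay measuring rescue of mutant channel to the surface after 24 h compound exposure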
MPTP counter: fluorescence retest of MPTP screen hits in isolated mitochondria, single concentration; hit rate 78% among 5,000; inhibition, % at 10 µM; shares compounds with MPTP inh; membrane potential, Rhodamine 123 fluorescence; in the data active = inhibition above about 22%;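 also: 0% = DMSO vehicle and 100% = positive control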
MPTP abs DR: mitochondrial permeability transition pore inhibitors, dose response, biochemical, absorbance, uHTS hits; shares compounds with MPTP inh; AID 651561, 2012; hit rate 58% among 780; isolated mitochondria swelling; IC50, µM; in the data active = IC50 below about 20 µM
MPTP cs DR: fluorescent counter-screen in isolated mitochondria, dose response, counter-screen for MPTP inhibitor project, biochemical, fluorescence, uHTS hits. shares compounds with MPTP inh. isolated mitochondria counterscreen, fluorescence read-out. IC50, µM. hit rate 49% among 780. AID 651564, 2012; in the data active = IC50 below about 80 µM
* marks the source's active call; other numbers are inactive results; i = inactive; nt = no result given; ! = a repeat was not active.

SMILES	CendR NRP1 mod	MPTP inh	SKN-1 inh	ATG4B inh	F508del corr	MPTP counter	others
O=C(O)C1CC=CCC1C(=O)N1CCN(c2nc(-c3ccccc3)c3ccccc3n2)CC1 (stereo not given)	9.5	82.6*	4.7	10.0	nt	-11.3	MPTP abs DR=10.3*;MPTP cs DR=>80
CCN(CC)S(=O)(=O)c1cccc(NC(=O)COC(=O)c2[nH]c(C)c(C(C)=O)c2C)c1	-5.4	85.7*	17.3	nt	-1.0	88.2*
COc1ccc(-c2cn(CCC(=O)O)c(-c3ccc(Cl)nc3)n2)cc1	1.9	-1.3	6.0	-9.4	-5.0	nt
Cc1cccc(NC(=O)Nc2ccc(Oc3c(F)c(F)c(F)c(F)c3F)cc2)c1	-7.9	88.3*	-2.4	-4.5	0.5	59.9*
COc1c(Br)cc([N+](=O)[O-])c(OC)c1C(=O)NC(=O)Nc1cc(Cl)cc(Cl)c1	-0.4	83.4*	30.6	-13.4	5.4	85.4*
O=[N+]([O-])c1ccc2nc(C(O)C(O)c3nc4ccc([N+](=O)[O-])cc4[nH]3)[nH]c2c1 (stereo not given)	12.3	-0.2	11.9	3.4	1.3	nt
Cc1cc(C(=O)CSc2nc(N)cc(=O)[nH]2)c(C)n1-c1ccc(OC(F)F)cc1	-17.2	98.0*	-2.1	4.7	0.0	89.2*
COc1cc(S(=O)(=O)NC2CCCCC2)ccc1F	-10.7	-2.8	8.9	0.4	nt	nt
COc1cccc(C(c2sc3ncnn3c2O)N2CCc3ccccc3C2)c1 (stereo not given)	-8.8	-1.5	-5.7	-12.9	-1.1	nt
C#CCOCCOCCOCCNc1nc(N2CCN(C(=O)[C@H](CCCCN)n3cc(CN)nn3)CC2)nc(N2CCN(C(=O)[C@H](CCCN=C(N)N)n3cc(C(N)[C@H](C)CC)nn3)CC2)n1 (stereo not given in full)	3.8	83.9*	27.0	1.7	-3.1	-9.4	MPTP abs DR=i;MPTP cs DR=>80
Cc1noc(C)c1S(=O)(=O)Nc1ccc2c(c1)C(=O)N([C@@H](C)CO)C[C@H](C)[C@H](CN(C)S(=O)(=O)c1cn(C)cn1)O2	nt	nt	nt	nt	3.3	nt
O=C(N/N=C/c1cc([N+](=O)[O-])ccc1O)C12CC3CC(CC(C3)C1)C2	-9.2	78.3*	0.6	-5.1	0.3	53.9*
O=C(Nc1ccc(F)cc1)C1C(c2ccccc2)C1(Cl)Cl (stereo not given)	1.4	91.6*	2.3	20.7	nt	90.2*
CNC[C@@H]1OCCCC[C@H](C)Oc2ccc(NC(=O)NC3CCCCC3)cc2C(=O)N([C@@H](C)CO)C[C@H]1C	nt	nt	nt	nt	1.5	nt
C[C@H](CO)N1C[C@H](C)[C@H](CN(C)Cc2ccc3c(c2)OCO3)OCc2cn(nn2)CCCC1=O	nt	nt	nt	nt	1.7	nt
O=C(N/N=C/C1C(c2ccccc2)C1(Cl)Cl)c1cccc(Cl)c1 (stereo not given)	24.6*	75.4*	3.4	14.1	nt	79.6*
CC[C@H](C)[C@@H](CN[C@H](C)CNC)NCCC(c1ccccc1)c1ccccc1	-13.5	101.0*	6.0	-4.9	1.3	-16.9	MPTP abs DR=3.81*;MPTP cs DR=>80
Cc1ccc(C(NC(=O)NC(C)c2ccccc2)C(Cl)(Cl)Cl)cc1F (stereo not given)	4.1	76.3*	12.2	-7.1	nt	83.3*
C/C(=N\N=C(c1ccccc1)c1ccccc1)c1ccco1	0.8	92.9*	5.8	8.2	nt	-3.1
C[C@H](CO)N1C[C@H](C)[C@H](CN(C)CC2CC2)Oc2c(NS(=O)(=O)c3ccc(Cl)cc3)cccc2C1=O	nt	nt	nt	nt	3.5	nt
C[C@@H]1CN([C@H](C)CO)C(=O)c2cccc(NS(C)(=O)=O)c2O[C@@H]1CN(C)C(=O)Nc1ccc2c(c1)OCO2	nt	nt	nt	nt	-3.1	nt
CO[C@H]1CN(C)C(=O)c2cc(NC(=O)NC(C)C)ccc2OC[C@@H](C)N(CC2CC2)C[C@@H]1C	nt	nt	nt	nt	-2.3	nt
CCNC(=O)[C@H]1[C@H](CO)[C@H]2Cn3c(ccc(-c4ccncc4)c3=O)[C@H]2N1Cc1ccc2c(c1)OCO2	nt	nt	nt	nt	0.0	nt
CN1CCS/C1=C\C=C1/SC(=S)N(CC(=O)O)C1=O	134.8	-0.1	-9.3	-14.8	1.0	nt
O=C(Nc1ccc(Oc2ncnc3cc(Cl)ccc23)nc1)Nc1cccc(C(F)(F)F)c1	-9.8	89.5*	1.5	0.3	2.6	25.4*
SMILES	CendR NRP1 mod	MPTP inh	SKN-1 inh	ATG4B inh	F508del corr	MPTP counter	others
CC(=O)N1CCc2cc(S(=O)(=O)NCCCN3CCCCC3)ccc21	-0.4	-2.3	-0.1	-2.9	-0.8	nt
O=C(Cc1ccc(S(=O)(=O)N2CCCCC2)s1)Nc1ccc(F)c(F)c1	-10.8	67.3*	9.5	5.7	1.0	83.0*
COc1ccc(NC(=O)C2CCN(S(=O)(=O)c3ccc(N4CCCC4=O)cc3)CC2)cc1OC	10.8	1.2	1.2	11.9	1.5	nt
O=C(C[C@H]1CC[C@@H]2[C@H](COC[C@@H](O)CN2S(=O)(=O)c2ccc(F)cc2)O1)N[C@@H]1CCN(Cc2ccccc2)C1	nt	nt	nt	nt	1.5	nt
COc1ccc2c3c(n(C)c2c1)[C@@H](CO)N(C(=O)C1CCCC1)CC31CCN(C(=O)CC2CC2)CC1	nt	nt	nt	nt	-0.1	nt
C[C@@H]1CN([C@H](C)CO)C(=O)c2cc(NC(=O)Nc3ccc(C(F)(F)F)cc3)ccc2O[C@@H](C)CCCCO[C@H]1CN(C)C(=O)c1ccccc1	nt	nt	nt	nt	3.1	nt
C=CCN(C(=O)CSc1nc2ccsc2c(=O)n1Cc1ccccn1)c1ccccc1	-4.3	-0.7	5.6	-5.8	1.7	nt
N#C/C(=C\c1ccc(O)cc1)c1nc2ccccc2o1	-202.8	87.0*	2.7	-11.8	2.2	89.8*
Fc1ccc(NC(=S)N2CCCN(c3ccc(C(F)(F)F)cn3)CC2)c(F)c1	-25.0	71.2*	2.9	3.6	-4.0	44.5*
C[C@H](CO)N1C[C@H](C)[C@@H](CN(C)C(=O)Nc2ccccc2)OCCCC[C@H](C)Oc2ccc(NC(=O)NC3CCCCC3)cc2C1=O	nt	nt	nt	nt	1.6	nt
C[C@@H]1CCCCO[C@@H](CN(C)Cc2ccc(Cl)c(Cl)c2)[C@@H](C)CN([C@H](C)CO)C(=O)c2cc(N(C)C)ccc2O1	nt	nt	nt	nt	0.4	nt
CO[C@@H]1CN(C)C(=O)c2ccc(NC(=O)C3CC3)cc2OC[C@@H](C)N(Cc2ccncc2)C[C@H]1C	nt	nt	nt	nt	0.9	nt
CC(=O)c1ccc(NC(=S)NC2CCCC(C)C2C)cc1 (stereo not given)	-15.5	71.1*	-6.2	-4.4	2.4	75.5*
O=C(COC(=O)C1(c2ccc(F)cc2)CCCC1)NCc1ccco1	-16.5	90.4*	-6.8	-6.6	-0.3	3.5	MPTP abs DR=i;MPTP cs DR=60.7*
COc1ccc(NC(=O)Nc2ccc3c(c2)C(=O)N([C@H](C)CO)C[C@H](C)[C@@H](CN(C)C(=O)CCCN(C)C)OCCCC[C@@H](C)O3)cc1	nt	nt	nt	nt	-0.5	nt
